# Measurements: PubChem BioAssay (NCI)
# About 83,000 compounds went through this panel and 20% of them were active in at least one assay; those are over-represented in the sample as a whole.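 How to read the values: 0–100, growth inhibition (40 = 60% inhibited); 0, no net growth; -100 to 0, cell death (-40 = 40% of starting cells died; -100 = all dead).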 Activity calls are given as the source filed them. The calls were made as follows: active = growth percent below 10; inactive = the rest.
# Tested on: HCT-15 colon
# Test: NCI-60 one-dose screen, 48 h (100 = growth as untreated, 0 = no growth, -100 = all killed)
# Conditions: 10 µM unless noted
row,SMILES,growth
1,N#C/C(=C\c1ccc(Br)cc1)n1nnc2cccc(F)c21,1.81% (active)
2,COc1cc2oc(-c3cccc(C(=O)Nc4ccc(Cl)cc4)c3)cc(=O)c2c(OC)c1OC,17% (inactive)
3,CS(=O)(=O)c1ccc(-c2cc(-c3nnc(SCC(=O)Nc4ccc(C(=O)/C=C/c5ccc(Cl)cc5)cc4)n3-c3ccccc3)c3ccccc3n2)cc1,96.4% (inactive)
4,COc1ccccc1OCC(=O)N1CCCCCC1,103% (inactive)
5,NC(=O)c1cccc(-n2ccc3cc(NC(=O)Nc4cc(C(F)(F)F)cc(C(F)(F)F)c4)ccc32)n1,37.1% (inactive)
6,COc1cc2nc(-c3ccc(C(F)(F)F)cc3)cc(OCCCN3CCCCC3)c2cc1OC,9.99% (active)
7,COc1ccc2c(Nc3ccc(NS(C)(=O)=O)cc3)c3ccccc3nc2c1,1.84% (active)
8,C=CCn1c(SCC(=O)Nc2ccc(C(=O)/C=C/c3cc(OC)c(OC)c(OC)c3)cc2)nnc1-c1cc(-c2ccc(S(C)(=O)=O)cc2)nc2ccccc12,69.7% (inactive)
9,CN(C)c1ccc(-c2c(C#N)c(N)n3nc(N)c(C#N)c3c2C#N)cc1,81.8% (inactive)
10,CCCCCN1C=C/C(=C\C(=O)N(C)c2cccc3ccccc23)c2ccccc21,101% (inactive)
11,CCCCCOc1ccc(/C=N/Nc2cc(C)nc3ccc(Br)cc23)cc1,-91.4% (active)
12,COc1cccc(C(Cc2ccccc2)Nc2ccccc2)c1OC (centres undefined),91.3% (inactive)
13,Cc1ccc(Nc2cc(=S)nc(N)[nH]2)cc1C,104% (inactive)
14,O=S(=O)(O)c1cc(O)c2c(N=Nc3ccc(Nc4ccccc4)c4c(S(=O)(=O)O)cccc34)cc(S(=O)(=O)O)cc2c1,99.1% (inactive)
